{"source": "PubChem BioAssay AID588726", "about": "(The Scripps Research Institute Molecular Screening Center, 2011)", "note": "Hit rate of the full screen: of about 360,000 compounds, about 8,200 (2.3%) were called active. The full list was thinned out, with actives kept by preference. Values without a mark were called inactive. Rule as the data show it: active = inhibition above about 27%; inactive = the rest.", "data": [{"target": "Fructose-bisphosphate aldolase (Mycobacterium tuberculosis (strain ATCC 25618 / H37Rv)) (UniProt P9WQA3)", "sequence (P9WQA3 whole entry, looked up)": "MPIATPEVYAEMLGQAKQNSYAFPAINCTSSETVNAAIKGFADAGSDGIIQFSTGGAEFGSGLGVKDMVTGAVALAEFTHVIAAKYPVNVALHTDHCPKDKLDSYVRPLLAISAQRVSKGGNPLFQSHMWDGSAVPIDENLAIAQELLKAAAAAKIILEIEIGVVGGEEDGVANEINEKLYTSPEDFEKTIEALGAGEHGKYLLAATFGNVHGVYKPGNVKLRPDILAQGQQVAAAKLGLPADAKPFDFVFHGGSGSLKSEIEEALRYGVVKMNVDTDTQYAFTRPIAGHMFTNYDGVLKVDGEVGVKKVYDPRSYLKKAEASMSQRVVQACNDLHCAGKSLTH", "test": "M. tuberculosis aldolase activity blockers – biochemical, fluorescence, strain H37Rv, primary screen (AID 588726);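 also: 0% = vehicle and 100% = reference inhibitor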", "details": "purified M. tuberculosis FBA, fluorescence read-out, at 1 µM, hits give high values", "values": [{"smiles": "COc1ccc(C(=O)/C=C/Nc2ccccn2)cc1", "inhibition": "4.41%"}, {"smiles": "C[C@H]1CN([C@@H](C)CO)C(=O)CCCn2cc(nn2)CO[C@@H]1CN(C)C(=O)Nc1ccccc1", "inhibition": "0.08%"}, {"smiles": "CC(Sc1sc(=S)sc1SC(C)C(=O)O)C(=O)O", "note": "(stereo not drawn)", "inhibition": "-1.78%"}, {"smiles": "CCOc1ccc(S(=O)(=O)NCCSc2ccccc2)cc1", "inhibition": "1.75%"}, {"smiles": "Cc1cc(N2C(=O)c3ccc(C(=O)NCc4ccccc4)cc3C2=O)no1", "inhibition": "0.51%"}, {"smiles": "C/C=C(/C)C(=O)OC1Cc2c(ccc3ccc(=O)oc23)OC1(C)C", "note": "(stereo not drawn)", "inhibition": "26.4%"}, {"smiles": "Cc1ccccc1NC(=O)c1ccc(COc2ccc3c(C)cc(=O)oc3c2)cc1", "inhibition": "11.9%"}, {"smiles": "COc1cccc(CN2CCC(C(=O)NC(c3ccc4c(c3)OCO4)c3ccccn3)CC2)c1", "note": "(stereo not drawn)", "inhibition": "0.6%"}, {"smiles": "CCOCCCNC(=O)C(NC(=O)CNC(=O)c1ccccc1)c1ccc(OC)cc1", "note": "(stereo not drawn)", "inhibition": "-0.07%"}, {"smiles": "CCCCNCc1ccc(SC)cc1", "inhibition": "-1.81%"}, {"smiles": "O=[N+]([O-])c1ccc2nc(-c3ccccn3)[nH]c2c1", "inhibition": "-3.65%"}, {"smiles": "Cc1c(C)c2ccc(OCC(=O)N3CCN(c4cccc(Cl)c4)CC3)cc2oc1=O", "inhibition": "6.95%"}, {"smiles": "CCOc1ccc2nc(Nc3nc4ccc(NC(C)=O)cc4s3)sc2c1", "inhibition": "44.8% (active)"}, {"smiles": "O=C(Oc1ccccc1)Oc1ccc2c(c1)oc(=O)c1ccccc12", "inhibition": "8.31%"}, {"smiles": "CC(C)NC(=O)Nc1cccc2c1O[C@H](CN(C)S(=O)(=O)c1cccs1)[C@@H](C)CN([C@H](C)CO)C2=O", "inhibition": "4.46%"}, {"smiles": "COC(=O)c1c(-c2ccsc2)oc2ccc(-c3cc(OC)c(OC)c(OC)c3)cc12", "inhibition": "27.6% (active)"}, {"smiles": "Cc1ccc(N2C(=O)C3N=NN(CC(=O)N4N=C(c5cccc6ccccc56)CC4c4ccccc4)C3C2=O)cc1", "note": "(stereo not drawn)", "inhibition": "11.4%"}, {"smiles": "COc1cccc2[nH]c(C(=O)NCCc3ccccc3)cc12", "inhibition": "33.2% (active)"}, {"smiles": "CCCCSc1nnc(-c2ccc(C)cc2)o1", "inhibition": "3.13%"}, {"smiles": "COc1ccc2c(CC(=O)OCC(=O)NC(N)=O)coc2c1", "inhibition": "2.04%"}, {"smiles": "COC(=O)NNC(=O)C1CCC(C)CC1", "note": "(stereo not drawn)", "inhibition": "1.9%"}, {"smiles": "Cc1cc(Cl)ccc1OCCCC(=O)NCc1ccccn1", "inhibition": "1.44%"}, {"smiles": "O=C(CNC(=O)c1ccccc1Br)NCCSc1ccc(Br)cc1", "inhibition": "2.75%"}, {"smiles": "C=CCn1c(CCNC(=O)c2ccccc2F)nnc1SCC(=O)Nc1ccc(OC)cc1", "inhibition": "43.4% (active)"}, {"smiles": "CCCc1cc(=O)oc2c(C)c(OC(C)C(=O)NCC(O)c3ccccc3)ccc12", "note": "(stereo not drawn)", "inhibition": "18.1%"}, {"smiles": "COc1cc(C(=O)OC2CCOC2=O)c([N+](=O)[O-])cc1OC", "note": "(stereo not drawn)", "inhibition": "1.88%"}, {"smiles": "C#CCCOC(=O)N1C2=NC(C(=O)OC)=C(C(=O)OC)[C@@H]3N(C)c4ccc(OC)cc4[C@]23C[C@H]1C(=O)OC", "inhibition": "5.83%"}, {"smiles": "O=c1c2c(nc3cc(-c4cccc(Cl)c4)[nH]n13)CCCC2", "inhibition": "3.87%"}, {"smiles": "CCOc1c2ccc(C(=O)NCc3ccc4c(c3)OCO4)cc2nn1C", "inhibition": "50.2% (active)"}, {"smiles": "O=C(c1ccccc1Cl)N(Cc1ccccc1F)N1C(=O)CCCC1=O", "inhibition": "-2.23%"}, {"smiles": "CC1C(C)N(C(=O)CCl)c2ccccc2N1C(=O)CCl", "note": "(stereo not drawn)", "inhibition": "-0.21%"}, {"smiles": "CCC(C)(C)NC(=O)C(c1ccccn1)N(C(=O)c1csnn1)c1ccccc1", "note": "(stereo not drawn)", "inhibition": "-0.46%"}, {"smiles": "CC(=O)N1CC[n+]2c(-c3ccc([N+](=O)[O-])cc3)csc21", "inhibition": "-3.76%"}, {"smiles": "Cc1cc(C(=O)CC#N)c(C)n1-c1c(C)n(C)n(-c2ccccc2)c1=O", "inhibition": "2.39%"}, {"smiles": "COc1ccc(OC)c(CN2C(=O)CCC2(C)C(=O)NC2CCCCCC2)c1", "note": "(stereo not drawn)", "inhibition": "-0.66%"}, {"smiles": "COc1ccc(C)cc1NC(=O)CSc1nnc2ccc(-c3ccccn3)nn12", "inhibition": "5.79%"}, {"smiles": "Cc1cc(C(=O)OCC(=O)Nc2nccs2)c2ccccc2n1", "inhibition": "-2.68%"}, {"smiles": "Cc1c(CCC(=O)O)c(=O)oc2c(C)c(OCc3ccccc3Cl)ccc12", "inhibition": "5.47%"}, {"smiles": "CN(C(=O)CSc1nnnn1-c1ccccc1)C1CCCCC1", "inhibition": "5.06%"}, {"smiles": "CC(C)C(=O)N1CCN(c2nc(-c3ccccc3)c3c(c2C#N)CC(C)(C)OC3)CC1", "inhibition": "18.4%"}, {"smiles": "COc1cc(C2OC(c3cc(OC)c(OC)c(OC)c3)C(C)C2C)cc(OC)c1OC", "note": "(stereo not drawn)", "inhibition": "-1.3%"}, {"smiles": "N#Cc1nc(-c2ccc(OCc3ccccc3)cc2)oc1NCCCN1CCOCC1", "inhibition": "92.7% (active)"}, {"smiles": "CCOc1ccc(Nc2nc(Cc3nnc(SCC(=O)c4ccc(C)cc4)o3)cs2)cc1", "inhibition": "-1.31%"}, {"smiles": "Cc1cccc2c1-c1sc(C(=O)NCCCN3CCc4ccccc4C3)cc1CO2", "inhibition": "90.4% (active)"}, {"smiles": "CN(C)c1ccc(C2Nc3ccccc3C(=O)N2NS(=O)(=O)c2ccccc2)cc1", "note": "(stereo not drawn)", "inhibition": "-0.05%"}, {"smiles": "CCOC(=O)N1CCN(C(=O)CSc2nc(C)nc3c2c(=O)n(C)c(=O)n3C)CC1", "inhibition": "4.39%"}, {"smiles": "Cn1nccc1NS(=O)(=O)c1ccc(F)cc1", "inhibition": "-0.97%"}, {"smiles": "CC(C)(C)C(=O)CN1C2=NCCN2c2ccccc21", "inhibition": "-3.57%"}, {"smiles": "O=c1oc2ccccc2cc1-c1cn(-c2ccccc2)c(=S)[nH]1", "inhibition": "40.4% (active)"}, {"smiles": "CN1CCC[C@@H]1CCO[C@](C)(c1ccccc1)c1ccc(Cl)cc1", "inhibition": "-4.31%"}, {"smiles": "Cc1ccc(S(=O)(=O)c2c(N)n(C)c3nc4ccccc4nc23)cc1", "inhibition": "195% (active)"}, {"smiles": "C=Cn1c(C(=O)O)ccc1-c1ccc(OC)cc1", "inhibition": "1.98%"}, {"smiles": "CC(C)(C)OC(=O)C[C@@H]1C/C=C\\C[C@H](CC(=O)N[C@@H](CO)Cc2ccccc2)C(=O)N[C@H](Cc2ccccc2)COC1=O", "inhibition": "3.41%"}, {"smiles": "Cc1ccc2nc(-c3ccc(Br)cc3)cn2c1", "inhibition": "4.66%"}, {"smiles": "O=[N+]([O-])c1ccc2oc(-c3cccc(O)c3)nc2c1", "inhibition": "0.6%"}, {"smiles": "O=C(c1ccc(Cl)cc1)N1N=C(c2ccccn2)CC1(O)C(F)(F)F", "note": "(stereo not drawn)", "inhibition": "4.39%"}, {"smiles": "Cc1ccc(S(=O)(=O)c2cc3c(=O)n4cccc(C)c4nc3n(CCc3ccccc3)c2=N)cc1C", "inhibition": "-2.09%"}, {"smiles": "CCOCCCNC(=O)c1cn(CC(C)C)c(=O)c2c1c1ccccc1n2C", "inhibition": "25.3%"}, {"smiles": "CCN(CC)C(=O)C1=C(C)N(Cc2ccc(F)cc2)C(=O)C(CC(=O)NC2CCCC2)C1", "note": "(stereo not drawn)", "inhibition": "-1.29%"}, {"smiles": "CC(C)(C)OC(=O)NNc1c2ccccc2nc2ccccc12", "inhibition": "74.1% (active)"}, {"smiles": "COc1ccc(NC(=O)c2cccc3c2C(=O)N(CC2CCCO2)C3)cc1OC", "note": "(stereo not drawn)", "inhibition": "-1.34%"}, {"smiles": "CC1=CC=CC2=N/C(=N\\S(=O)(=O)c3ccc(F)cc3F)c3ccccc3CN12", "inhibition": "1.29%"}, {"smiles": "CCn1ccnc1CN1CCCC(C(=O)c2ccc3c4c(cccc24)CC3)C1", "note": "(stereo not drawn)", "inhibition": "8.92%"}, {"smiles": "Cc1ccc(NS(=O)(=O)c2cccs2)cc1S(=O)(=O)N1CCCCCC1", "inhibition": "-1.86%"}, {"smiles": "COc1ccc2sc(-c3ccccc3OC)c(-c3ccc(OCCN4CCCC4)cc3)c2c1", "inhibition": "0.37%"}, {"smiles": "CC(NC(=O)COc1ccccc1)C(=O)NC1=NCCS1", "note": "(stereo not drawn)", "inhibition": "2.42%"}, {"smiles": "CCC(=O)Nc1ccc2nc(C)n(Cc3ccccc3Cl)c(=O)c2c1", "inhibition": "-0.06%"}, {"smiles": "Cc1cc(C)cc(OCC(=O)OCC(=O)NC2CCCC2)c1", "inhibition": "-0.07%"}, {"smiles": "Cc1ccc(C2=Nc3c(ccc4ccccc34)C(c3ccncc3)=NN2)cc1", "inhibition": "1.27%"}, {"smiles": "CC1CCCC(NC(=O)COC(=O)[C@@H]2CC(O)CN2S(=O)(=O)c2ccc3c(c2)OCCO3)C1C", "note": "(stereo partly drawn)", "inhibition": "0.53%"}, {"smiles": "CCOC(=O)C1CCN(C(=O)Cn2cc(C#N)c3ccccc32)CC1", "inhibition": "1%"}, {"smiles": "CC(Oc1cc2oc(=O)c3c(c2cc1Cl)CCCC3)C(=O)NCc1ccncc1", "note": "(stereo not drawn)", "inhibition": "26.1%"}, {"smiles": "O=C(Nc1cccc(Cl)c1)Nc1ccccc1NS(=O)(=O)c1cccs1", "inhibition": "-6.91%"}, {"smiles": "O=C(CN1CCN(S(=O)(=O)/C=C/c2ccccc2)CC1)NC(=O)NCc1ccco1", "inhibition": "-1.09%"}, {"smiles": "CCSc1nnc(-c2cc3c(s2)-c2ccccc2CC3)o1", "inhibition": "61.2% (active)"}, {"smiles": "CCOC(=O)c1cccc(NC(=O)CN2C(=O)C3CC=CCC3C2=O)c1", "note": "(stereo not drawn)", "inhibition": "-2.2%"}, {"smiles": "COc1ccc(C(C(=O)NC2CCCCC2)N(C(=O)Cc2c[nH]c3ccccc23)c2ccccc2)cc1OC", "note": "(stereo not drawn)", "inhibition": "-0.54%"}, {"smiles": "CCN1CCN(C(=O)c2ccc(CN(c3ccc(C)c(C)c3)S(C)(=O)=O)cc2)CC1", "inhibition": "-1.53%"}, {"smiles": "CCOC(=O)c1nn(-c2ccccc2F)c2nc(Nc3ccccc3)cc(=O)n12", "inhibition": "-2.45%"}, {"smiles": "Cc1nc2ccccc2cc1O", "inhibition": "116% (active)"}, {"smiles": "CC1(C)OC(=O)C(=CNC(CO)C(=O)O)C(=O)O1", "note": "(stereo not drawn)", "inhibition": "-1.2%"}, {"smiles": "CSc1nnc(-c2ccncc2)n1CCCN1CCCC1=O", "inhibition": "0.93%"}, {"smiles": "CCn1c(=N)c(S(=O)(=O)c2ccc(F)cc2)cc2c(=O)n3ccccc3nc21", "inhibition": "20.8%"}, {"smiles": "C=CCNc1nc(N)c(C(=C(C#N)C#N)c2ccccc2)s1", "inhibition": "135% (active)"}, {"smiles": "CC(C)c1cc(NCc2ccccn2)n2c(nc3ccccc32)c1C#N", "inhibition": "17.6%"}, {"smiles": "CC1(C(=O)NCC2CCOCC2)Cc2c(-c3cccc(C(N)=O)c3)ccnc2O1", "note": "(stereo not drawn)", "inhibition": "-0.46%"}, {"smiles": "Cc1c(C(=O)Nc2cccc(Cl)c2)cn2c(nc3ccccc32)c1C#N", "inhibition": "-0.2%"}, {"smiles": "Cn1c(=O)c2cc(NC(=O)NCCc3cccs3)ccc2n1Cc1cccc(C(F)(F)F)c1", "inhibition": "141% (active)"}, {"smiles": "COc1ccccc1-c1sc2ccccc2c1C#CC1(O)CCCCC1", "inhibition": "6.51%"}, {"smiles": "COc1ccc(-c2c(-c3cc(OC)cc(OC)c3)n(C)c3ccc(-c4ccn[nH]4)cc23)cc1", "inhibition": "41.1% (active)"}, {"smiles": "CCCCN=C(N)/C(C(=O)OCC)=C(\\O)c1ccc(OC)cc1", "inhibition": "-0.66%"}, {"smiles": "COc1ccc(-c2nc3cc(C)ccn3c2NC2CCCCC2)cc1SC1CCCCC1", "inhibition": "27.2% (active)"}, {"smiles": "CC(=O)C1=C(C)NC(C)=C(C(C)=O)C1c1cn(-c2ccccc2)nc1-c1cccs1", "inhibition": "0.45%"}]}]}
